Laboratory results published in the supplement of paper PMC12645437, “Orthogonal IMiD-Degron Pairs Induce Selective Protein Degradation in Cells” (ACS Chemical Biology, 2025).
In all, about 8,300 sequences were measured (“log2 fold change of degron read counts, EGFP-low vs EGFP+ sorted cells (limma voom), compound-induced degradation”: median about -1.1, highest 2% from about 3.2 on). The sample holds the highest values, similar sequences and a random draw of the others, so the mix is not that of the screen.

Biological target: T1, CRBN, Q96SW2
T1 chain: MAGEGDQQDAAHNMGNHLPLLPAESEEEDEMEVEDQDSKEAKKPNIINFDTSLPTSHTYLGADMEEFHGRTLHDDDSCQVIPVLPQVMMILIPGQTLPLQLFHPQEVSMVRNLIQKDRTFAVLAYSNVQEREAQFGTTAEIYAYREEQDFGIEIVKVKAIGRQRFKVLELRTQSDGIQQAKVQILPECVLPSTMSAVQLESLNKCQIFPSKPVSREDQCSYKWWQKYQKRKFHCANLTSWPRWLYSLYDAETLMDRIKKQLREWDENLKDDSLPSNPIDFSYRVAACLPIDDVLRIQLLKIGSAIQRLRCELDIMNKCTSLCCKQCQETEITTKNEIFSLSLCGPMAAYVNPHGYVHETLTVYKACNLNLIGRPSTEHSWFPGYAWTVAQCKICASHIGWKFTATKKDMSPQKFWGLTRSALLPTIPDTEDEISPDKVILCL
Experiment: log2 fold change of degron read counts, EGFP-low vs EGFP+ sorted cells (limma voom), compound-induced degradation; higher = more compound-induced degradation of the degron-EGFP fusion; degrons are variants of IKZF1/3 zinc finger 2; compound dose not given here
Details: Jurkat, 18 h
Procedure: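 Pooled library of 8380 IKZF3 ZF2 degron mutants (positions 146-167 varied within the IKZF3 130-189 degron; only the varied core is printed, flanks not printed) fused to EGFP with IRES-mCherry, lentivirally expressed in Jurkat cells. mCherry+ cells were treated with one IMiD compound for 18 h (dose not stated) and FACS-sorted into EGFP-low and EGFP+ populations. Degron sequences were counted by NGS, and log2FC (EGFP-low vs EGFP+) was estimated by limma voom over 3 biological replicates.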

[1] = compound: compound 19 (5-tert-butyl-thalidomide)
[2] = compound: compound 22 (5-morpholino-thalidomide)
[3] = compound: compound 33 (diphenyl IMiD analogue)
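Further: pooled lentiviral library of zinc finger degron-EGFP fusions in mCherry-positive Jurkat cells, FACS-sorted after compound exposure, with degron abundance counted by next-generation sequencing.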

Sequence: FSCPVCGAMFTQKGNLLRHIKL [46F_47S_49P_50V_52G_53A_54M_55F_67L_, Q9UKT9]
- log2 fold change of degron read counts [1]: 1.68
- log2 fold change of degron read counts [2]: 0.847
- log2 fold change of degron read counts [3]: 1.55
- log2 fold change of degron read counts (compound: thalidomide): 0.449

Sequence: FNCPVCGAMFTQKGNLLRHIKL [46F_47N_49P_50V_52G_53A_54M_55F_67L_, Q9UKT9]
- log2 fold change of degron read counts [1]: 0.95
- log2 fold change of degron read counts [2]: -0.0712
- log2 fold change of degron read counts [3]: 0.173
- log2 fold change of degron read counts (compound: thalidomide): 0.109

Sequence: FVCPVCGAMFTQKGNLLRHIKL [46F_47V_49P_50V_52G_53A_54M_55F_67L_, Q9UKT9]
- log2 fold change of degron read counts [1]: -0.83
- log2 fold change of degron read counts [2]: 1.28
- log2 fold change of degron read counts [3]: 1.78
- log2 fold change of degron read counts (compound: thalidomide): 1.71

Sequence: FQCPVCGAMFTQKGNLLRHIKL [46F_47Q_49P_50V_52G_53A_54M_55F_67L_, Q9UKT9]
- log2 fold change of degron read counts [1]: -0.606
- log2 fold change of degron read counts [2]: 2.26
- log2 fold change of degron read counts [3]: 2.34
- log2 fold change of degron read counts (compound: thalidomide): 3.58

Sequence: FGCPVCGAMFTQKGNLLRHIKL [46F_47G_49P_50V_52G_53A_54M_55F_67L_, Q9UKT9]
- log2 fold change of degron read counts [1]: 3.86
- log2 fold change of degron read counts [2]: 2.08
- log2 fold change of degron read counts [3]: 2.22
- log2 fold change of degron read counts (compound: thalidomide): 0.29

Sequence: FACPVCGAMFTQKGNLLRHIKL [46F_47A_49P_50V_52G_53A_54M_55F_67L_, Q9UKT9]
- log2 fold change of degron read counts [1]: 2.83
- log2 fold change of degron read counts [2]: 0.812
- log2 fold change of degron read counts [3]: 0.601
- log2 fold change of degron read counts (compound: thalidomide): -0.0754

Sequence: LHCNQCGFRCTQKGNLLRHIKL [46L_47H_49N_50Q_52G_53F_54R_55C_67L_, Q9UKT9]
- log2 fold change of degron read counts [1]: -1.15
- log2 fold change of degron read counts [2]: -1.7
- log2 fold change of degron read counts [3]: -1.52
- log2 fold change of degron read counts (compound: thalidomide): -1.61

Sequence: FRCPICGHQFTQKGNLLRHIKL [46F_47R_49P_50I_52G_53H_54Q_55F_67L_, Q9UKT9]
- log2 fold change of degron read counts [1]: -2.97
- log2 fold change of degron read counts [2]: -2.88
- log2 fold change of degron read counts [3]: -2.09
- log2 fold change of degron read counts (compound: thalidomide): -1.65

Sequence: FNCEICGRGFTQKGNLLRHIKL [46F_47N_49E_50I_52G_53R_54G_55F_67L_, Q9UKT9]
- log2 fold change of degron read counts [1]: -0.684
- log2 fold change of degron read counts [2]: -2.34
- log2 fold change of degron read counts [3]: -2.3
- log2 fold change of degron read counts (compound: thalidomide): -2.43

Sequence: FICDVCGADFTQKGNLLRHIKL [46F_47I_49D_50V_52G_53A_54D_55F_67L_, Q9UKT9]
- log2 fold change of degron read counts [1]: -3.13
- log2 fold change of degron read counts [2]: -2.03
- log2 fold change of degron read counts [3]: -2.05
- log2 fold change of degron read counts (compound: thalidomide): -2.17

Sequence: FTCEICGRSFTQKGNLLRHIKL [46F_47T_49E_50I_52G_53R_54S_55F_67L_, Q9UKT9]
- log2 fold change of degron read counts [1]: -2.68
- log2 fold change of degron read counts [2]: -1.98
- log2 fold change of degron read counts [3]: -1.23
- log2 fold change of degron read counts (compound: thalidomide): -0.866

Sequence: FVCNICGAAFTQKGNLLRHIKL [46F_47V_49N_50I_52G_53A_54A_55F_67L_, Q9UKT9]
- log2 fold change of degron read counts [1]: -0.113
- log2 fold change of degron read counts [2]: 1.76
- log2 fold change of degron read counts [3]: 1.87
- log2 fold change of degron read counts (compound: thalidomide): 2.31

Sequence: LVCNQCGFDCTQKGNLLRHIKL [46L_47V_49N_50Q_52G_53F_54D_55C_67L_, Q9UKT9]
- log2 fold change of degron read counts [1]: -2.99
- log2 fold change of degron read counts [2]: -3.3
- log2 fold change of degron read counts [3]: -2.89
- log2 fold change of degron read counts (compound: thalidomide): -2.71

Sequence: LTCNQCGFFCTQKGNLLRHIKL [46L_47T_49N_50Q_52G_53F_54F_55C_67L_, Q9UKT9]
- log2 fold change of degron read counts [1]: -1.72
- log2 fold change of degron read counts [2]: -1.87
- log2 fold change of degron read counts [3]: -2.06
- log2 fold change of degron read counts (compound: thalidomide): -1.27

Sequence: FTCEVCGAEFTQKGNLLRHIKL [46F_47T_49E_50V_52G_53A_54E_55F_67L_, Q9UKT9]
- log2 fold change of degron read counts [1]: -0.301
- log2 fold change of degron read counts [2]: 1.19
- log2 fold change of degron read counts [3]: 0.247
- log2 fold change of degron read counts (compound: thalidomide): 1.9

Sequence: FQCPVCGAEFTQKGNLLRHIKL [46F_47Q_49P_50V_52G_53A_54E_55F_67L_, Q9UKT9]
- log2 fold change of degron read counts [1]: 0.475
- log2 fold change of degron read counts [2]: 1.57
- log2 fold change of degron read counts [3]: 2.3
- log2 fold change of degron read counts (compound: thalidomide): 3.76

Sequence: FKCEVCGAEFTQKGNLLRHIKL [46F_47K_49E_50V_52G_53A_54E_55F_67L_, Q9UKT9]
- log2 fold change of degron read counts [1]: -1.42
- log2 fold change of degron read counts [2]: -2.94
- log2 fold change of degron read counts [3]: -2.99
- log2 fold change of degron read counts (compound: thalidomide): -1.02

Sequence: FVCPVCGAEFTQKGNLLRHIKL [46F_47V_49P_50V_52G_53A_54E_55F_67L_, Q9UKT9]
- log2 fold change of degron read counts [1]: -0.775
- log2 fold change of degron read counts [2]: 1.8
- log2 fold change of degron read counts [3]: 1.37
- log2 fold change of degron read counts (compound: thalidomide): 2.53

Sequence: FYCEVCGAEFTQKGNLLRHIKL [46F_47Y_49E_50V_52G_53A_54E_55F_67L_, Q9UKT9]
- log2 fold change of degron read counts [1]: 3.4
- log2 fold change of degron read counts [2]: 2.95
- log2 fold change of degron read counts [3]: 2.08
- log2 fold change of degron read counts (compound: thalidomide): 0.0761

Sequence: FQCEVCGAEFTQKGNLLRHIKL [46F_47Q_49E_50V_52G_53A_54E_55F_67L_, Q9UKT9]
- log2 fold change of degron read counts [1]: 0.65
- log2 fold change of degron read counts [2]: 0.856
- log2 fold change of degron read counts [3]: 1.61
- log2 fold change of degron read counts (compound: thalidomide): 3.7

Sequence: FFCEVCGAEFTQKGNLLRHIKL [46F_47F_49E_50V_52G_53A_54E_55F_67L_, Q9UKT9]
- log2 fold change of degron read counts [1]: 3.01
- log2 fold change of degron read counts [2]: 3.05
- log2 fold change of degron read counts [3]: 0.82
- log2 fold change of degron read counts (compound: thalidomide): 0.898

Sequence: FNCEVCGAEFTQKGNLLRHIKL [46F_47N_49E_50V_52G_53A_54E_55F_67L_, Q9UKT9]
- log2 fold change of degron read counts [1]: 0.9
- log2 fold change of degron read counts [2]: -1.18
- log2 fold change of degron read counts [3]: -1.23
- log2 fold change of degron read counts (compound: thalidomide): -0.895

Sequence: FSCPVCGAEFTQKGNLLRHIKL [46F_47S_49P_50V_52G_53A_54E_55F_67L_, Q9UKT9]
- log2 fold change of degron read counts [1]: 1.12
- log2 fold change of degron read counts [2]: 0.204
- log2 fold change of degron read counts [3]: 1.45
- log2 fold change of degron read counts (compound: thalidomide): 0.472
